Source: publication PMC7862700, “An all-to-all approach to the identification of sequence-specific readers for epigenetic DNA modifications on cytosine”

Tests used:
Assay in all cases: DAPPL (digital affinity profiling via proximity ligation, sequencing); 10 mM Tris-HCl pH 7.5, 50 mM NaCl, 1 mM DTT, 4% glycerol, room temperature, 30 min; GST-TFs on glutathione beads, 16-mer random dsDNA library, 0.1% formaldehyde crosslink after washing; high values mean tight binding
FEV = biological target: T1, FEV (Homo sapiens, UniProt Q99581 1-238); conditions: protein: recombinant; tags: N-terminal GST; dsDNA, one strand shown
T1 sequence: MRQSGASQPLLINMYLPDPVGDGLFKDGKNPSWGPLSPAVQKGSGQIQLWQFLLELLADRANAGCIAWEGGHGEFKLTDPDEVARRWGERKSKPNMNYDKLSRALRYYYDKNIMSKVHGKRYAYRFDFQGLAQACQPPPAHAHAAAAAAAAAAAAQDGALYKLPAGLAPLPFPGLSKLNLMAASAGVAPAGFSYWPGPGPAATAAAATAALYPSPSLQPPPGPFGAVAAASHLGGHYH
Method in brief: (§1)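 Binding signal is each hexamer's read frequency for a factor divided by its frequency in the tag-only sample. The factors were GST-fused human transcription factors from yeast, captured on glutathione beads, DNA-barcoded and pooled with that sample. Pools were incubated with 200 nmole of a random double-stranded 16-mer DNA library in Tris/NaCl/DTT/glycerol buffer at room temperature for 30 min, then washed, crosslinked with 0.1% formaldehyde, proximity-ligated with BsaI/T4 ligase (1 h, 37 °C), PCR-amplified and sequenced on an Illumina NextSeq500.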

ETV5 = ETV5 (Homo sapiens, UniProt P41161 1-510); conditions: protein: recombinant; tags: N-terminal GST; dsDNA, one strand shown
Chain of ETV5 (P41161 whole entry): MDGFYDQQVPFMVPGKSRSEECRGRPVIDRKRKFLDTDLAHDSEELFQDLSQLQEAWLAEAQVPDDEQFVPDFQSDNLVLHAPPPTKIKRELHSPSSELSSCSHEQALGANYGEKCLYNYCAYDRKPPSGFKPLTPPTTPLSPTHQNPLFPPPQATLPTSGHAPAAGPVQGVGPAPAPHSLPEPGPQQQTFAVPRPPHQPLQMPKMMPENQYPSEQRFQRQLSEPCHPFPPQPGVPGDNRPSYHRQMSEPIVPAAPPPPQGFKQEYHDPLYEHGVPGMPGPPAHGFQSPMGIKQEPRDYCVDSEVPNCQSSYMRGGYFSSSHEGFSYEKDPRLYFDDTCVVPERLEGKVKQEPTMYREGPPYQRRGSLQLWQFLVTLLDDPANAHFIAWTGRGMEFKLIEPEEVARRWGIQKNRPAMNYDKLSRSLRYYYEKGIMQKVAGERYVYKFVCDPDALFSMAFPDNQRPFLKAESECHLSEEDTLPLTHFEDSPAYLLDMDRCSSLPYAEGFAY
Method in brief: as §1

HSF1 = HSF1 (Homo sapiens, UniProt Q00613 1-529); conditions: protein: recombinant; tags: N-terminal GST; chain copies: 3; dsDNA, one strand shown
Chain of HSF1 (Q00613 whole entry): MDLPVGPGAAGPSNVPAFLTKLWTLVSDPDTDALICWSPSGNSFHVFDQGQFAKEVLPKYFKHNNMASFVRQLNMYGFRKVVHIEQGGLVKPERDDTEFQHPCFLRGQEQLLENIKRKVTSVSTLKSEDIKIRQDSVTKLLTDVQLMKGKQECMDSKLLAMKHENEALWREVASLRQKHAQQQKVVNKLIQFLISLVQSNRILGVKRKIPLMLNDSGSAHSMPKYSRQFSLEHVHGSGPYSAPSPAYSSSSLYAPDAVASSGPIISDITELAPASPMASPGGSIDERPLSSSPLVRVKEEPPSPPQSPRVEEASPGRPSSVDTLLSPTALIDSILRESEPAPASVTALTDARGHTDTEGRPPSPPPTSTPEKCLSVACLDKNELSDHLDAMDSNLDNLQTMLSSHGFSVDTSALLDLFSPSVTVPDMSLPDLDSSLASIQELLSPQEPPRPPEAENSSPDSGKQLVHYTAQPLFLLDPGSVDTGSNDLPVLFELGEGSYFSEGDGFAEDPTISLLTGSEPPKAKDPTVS
Method in brief: as §1

SPIC = biological target: T2, SPIC (Homo sapiens, UniProt Q8N5J4 1-248); conditions: protein: recombinant; tags: N-terminal GST; dsDNA, one strand shown
T2 sequence: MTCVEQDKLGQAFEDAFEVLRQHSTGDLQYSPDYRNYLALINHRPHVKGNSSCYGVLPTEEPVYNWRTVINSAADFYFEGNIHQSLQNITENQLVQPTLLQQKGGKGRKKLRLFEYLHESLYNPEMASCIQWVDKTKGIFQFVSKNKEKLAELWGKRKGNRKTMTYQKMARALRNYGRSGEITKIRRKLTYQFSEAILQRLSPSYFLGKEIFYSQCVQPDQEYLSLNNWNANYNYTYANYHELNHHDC
Method in brief: as §1

ELF4 = ELF4 (Homo sapiens, UniProt Q99607 1-663); conditions: protein: recombinant; tags: N-terminal GST; dsDNA, one strand shown
Chain of ELF4 (Q99607 whole entry): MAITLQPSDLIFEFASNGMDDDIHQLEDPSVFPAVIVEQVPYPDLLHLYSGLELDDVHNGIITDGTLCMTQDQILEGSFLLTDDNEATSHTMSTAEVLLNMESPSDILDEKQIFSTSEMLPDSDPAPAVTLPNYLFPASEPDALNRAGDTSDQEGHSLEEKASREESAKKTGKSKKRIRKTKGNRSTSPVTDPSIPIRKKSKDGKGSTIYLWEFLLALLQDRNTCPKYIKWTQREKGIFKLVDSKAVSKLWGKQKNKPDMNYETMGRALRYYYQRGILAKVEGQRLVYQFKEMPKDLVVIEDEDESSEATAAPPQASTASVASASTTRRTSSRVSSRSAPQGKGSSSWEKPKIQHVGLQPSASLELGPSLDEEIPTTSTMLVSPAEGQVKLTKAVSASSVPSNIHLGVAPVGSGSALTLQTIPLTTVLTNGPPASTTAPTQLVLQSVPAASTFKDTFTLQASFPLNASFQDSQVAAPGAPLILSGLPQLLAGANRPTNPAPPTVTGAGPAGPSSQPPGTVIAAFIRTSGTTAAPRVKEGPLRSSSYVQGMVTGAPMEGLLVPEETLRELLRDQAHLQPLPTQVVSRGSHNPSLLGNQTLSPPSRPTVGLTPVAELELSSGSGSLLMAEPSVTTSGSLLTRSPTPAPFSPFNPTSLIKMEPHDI
Method in brief: as §1

ELF3 = biological target: T3, ELF3 (Homo sapiens, UniProt P78545 1-371); conditions: protein: recombinant; tags: N-terminal GST; dsDNA, one strand shown
T3 sequence: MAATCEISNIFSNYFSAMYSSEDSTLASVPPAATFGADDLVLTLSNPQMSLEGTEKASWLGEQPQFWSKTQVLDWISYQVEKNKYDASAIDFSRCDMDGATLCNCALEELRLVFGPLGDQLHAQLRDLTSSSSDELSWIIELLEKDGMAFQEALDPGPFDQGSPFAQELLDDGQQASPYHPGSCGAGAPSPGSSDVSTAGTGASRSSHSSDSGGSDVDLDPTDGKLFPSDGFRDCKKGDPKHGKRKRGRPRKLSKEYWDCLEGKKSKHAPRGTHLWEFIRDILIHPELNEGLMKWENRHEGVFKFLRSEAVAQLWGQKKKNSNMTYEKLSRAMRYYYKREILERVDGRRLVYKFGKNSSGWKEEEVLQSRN
Method in brief: as §1

CRX = CRX (Homo sapiens, UniProt O43186 1-299); conditions: protein: recombinant; tags: N-terminal GST; dsDNA, one strand shown
Chain of CRX (O43186 whole entry): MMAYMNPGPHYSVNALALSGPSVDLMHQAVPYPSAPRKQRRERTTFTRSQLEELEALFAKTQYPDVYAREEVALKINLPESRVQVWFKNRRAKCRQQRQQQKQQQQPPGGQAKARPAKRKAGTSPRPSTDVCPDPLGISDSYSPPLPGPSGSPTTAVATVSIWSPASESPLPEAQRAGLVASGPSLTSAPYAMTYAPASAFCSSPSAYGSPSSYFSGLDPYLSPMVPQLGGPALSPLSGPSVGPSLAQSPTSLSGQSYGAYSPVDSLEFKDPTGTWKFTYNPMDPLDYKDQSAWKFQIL
Method in brief: as §1

ERF = biological target: T4, ERF (Homo sapiens, UniProt P50548 1-548); conditions: protein: recombinant; tags: N-terminal GST; dsDNA, one strand shown
T4 sequence: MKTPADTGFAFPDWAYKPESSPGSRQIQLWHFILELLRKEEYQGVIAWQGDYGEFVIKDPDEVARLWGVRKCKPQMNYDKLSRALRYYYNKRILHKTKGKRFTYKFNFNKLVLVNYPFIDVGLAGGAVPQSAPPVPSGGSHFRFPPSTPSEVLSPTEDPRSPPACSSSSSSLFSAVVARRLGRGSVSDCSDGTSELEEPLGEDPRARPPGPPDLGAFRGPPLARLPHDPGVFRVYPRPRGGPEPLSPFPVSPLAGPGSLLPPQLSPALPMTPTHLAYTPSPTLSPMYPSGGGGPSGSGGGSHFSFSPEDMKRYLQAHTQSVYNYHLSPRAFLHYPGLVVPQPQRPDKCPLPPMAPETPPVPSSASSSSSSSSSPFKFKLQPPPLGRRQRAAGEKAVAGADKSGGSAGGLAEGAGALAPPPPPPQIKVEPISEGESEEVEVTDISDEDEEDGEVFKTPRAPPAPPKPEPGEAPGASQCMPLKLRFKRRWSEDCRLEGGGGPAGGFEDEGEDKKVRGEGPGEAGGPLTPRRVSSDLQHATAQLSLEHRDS
Method in brief: as §1

ETS2 = biological target: T5, ETS2 (Homo sapiens, UniProt P15036 1-469); conditions: protein: recombinant; tags: N-terminal GST; dsDNA, one strand shown
T5 sequence: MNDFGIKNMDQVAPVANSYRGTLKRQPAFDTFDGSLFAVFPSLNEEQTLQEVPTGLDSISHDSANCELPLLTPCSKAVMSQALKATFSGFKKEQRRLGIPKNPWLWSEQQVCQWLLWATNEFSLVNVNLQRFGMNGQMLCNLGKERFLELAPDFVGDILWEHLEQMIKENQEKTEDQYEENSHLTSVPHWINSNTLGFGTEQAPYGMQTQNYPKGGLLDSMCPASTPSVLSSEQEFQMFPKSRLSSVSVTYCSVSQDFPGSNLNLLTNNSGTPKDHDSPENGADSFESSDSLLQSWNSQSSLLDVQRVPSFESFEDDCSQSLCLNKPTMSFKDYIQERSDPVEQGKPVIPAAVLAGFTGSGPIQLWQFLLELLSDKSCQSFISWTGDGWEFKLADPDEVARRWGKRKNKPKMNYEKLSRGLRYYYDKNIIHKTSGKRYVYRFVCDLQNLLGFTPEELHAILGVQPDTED
Method in brief: as §1

ETV7 = biological target: T6, ETV7 (Homo sapiens, UniProt Q9Y603 1-341); conditions: protein: recombinant; tags: N-terminal GST; dsDNA, one strand shown
T6 sequence: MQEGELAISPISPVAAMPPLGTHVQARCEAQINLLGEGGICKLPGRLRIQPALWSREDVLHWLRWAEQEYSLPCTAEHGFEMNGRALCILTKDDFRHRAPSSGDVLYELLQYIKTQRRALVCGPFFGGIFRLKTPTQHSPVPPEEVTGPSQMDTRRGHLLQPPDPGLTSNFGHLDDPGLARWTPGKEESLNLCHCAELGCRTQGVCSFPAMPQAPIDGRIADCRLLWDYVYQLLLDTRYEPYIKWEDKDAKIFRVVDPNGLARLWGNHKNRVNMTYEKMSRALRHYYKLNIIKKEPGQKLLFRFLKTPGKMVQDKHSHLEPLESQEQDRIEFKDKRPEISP
Method in brief: as §1

ELF5 = biological target: T7, ELF5 (Homo sapiens, UniProt Q9UKW6-2 1-255); conditions: protein: recombinant; tags: N-terminal GST; dsDNA, one strand shown
T7 sequence: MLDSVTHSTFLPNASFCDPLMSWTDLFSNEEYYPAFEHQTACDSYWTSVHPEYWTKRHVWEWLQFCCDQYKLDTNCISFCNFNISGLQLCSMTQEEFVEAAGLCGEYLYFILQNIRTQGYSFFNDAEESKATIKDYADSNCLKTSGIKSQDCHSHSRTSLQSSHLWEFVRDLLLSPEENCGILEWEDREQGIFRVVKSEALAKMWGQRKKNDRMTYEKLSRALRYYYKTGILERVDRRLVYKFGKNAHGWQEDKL
Method in brief: as §1

ETV3 = biological target: T8, ETV3 (Homo sapiens, UniProt P41162-2 1-143); conditions: protein: recombinant; tags: N-terminal GST; dsDNA, one strand shown
T8 sequence: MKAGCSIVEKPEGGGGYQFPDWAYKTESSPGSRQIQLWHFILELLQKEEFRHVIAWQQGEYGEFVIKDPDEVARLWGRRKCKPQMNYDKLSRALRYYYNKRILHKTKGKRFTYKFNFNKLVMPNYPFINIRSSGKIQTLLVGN
Method in brief: as §1

ETV6 = ETV6 (Homo sapiens, UniProt P41212 1-452); conditions: protein: recombinant; tags: N-terminal GST; dsDNA, one strand shown
Chain of ETV6 (P41212 whole entry): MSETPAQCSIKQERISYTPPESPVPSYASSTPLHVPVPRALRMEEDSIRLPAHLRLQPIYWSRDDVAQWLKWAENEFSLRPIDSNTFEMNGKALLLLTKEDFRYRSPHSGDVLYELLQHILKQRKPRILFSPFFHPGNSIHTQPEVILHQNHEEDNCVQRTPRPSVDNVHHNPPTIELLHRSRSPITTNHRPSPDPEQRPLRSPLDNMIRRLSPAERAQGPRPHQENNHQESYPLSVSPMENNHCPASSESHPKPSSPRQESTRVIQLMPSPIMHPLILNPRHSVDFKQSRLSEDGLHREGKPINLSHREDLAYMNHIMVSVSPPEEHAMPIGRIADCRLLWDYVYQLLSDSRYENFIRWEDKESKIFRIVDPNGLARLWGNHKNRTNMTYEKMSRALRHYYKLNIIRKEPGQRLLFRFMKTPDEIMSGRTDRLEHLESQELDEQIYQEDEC
Method in brief: as §1

ETV2 = biological target: T9, ETV2 (Homo sapiens, UniProt O00321 1-342); conditions: protein: recombinant; tags: N-terminal GST; dsDNA, one strand shown
T9 sequence: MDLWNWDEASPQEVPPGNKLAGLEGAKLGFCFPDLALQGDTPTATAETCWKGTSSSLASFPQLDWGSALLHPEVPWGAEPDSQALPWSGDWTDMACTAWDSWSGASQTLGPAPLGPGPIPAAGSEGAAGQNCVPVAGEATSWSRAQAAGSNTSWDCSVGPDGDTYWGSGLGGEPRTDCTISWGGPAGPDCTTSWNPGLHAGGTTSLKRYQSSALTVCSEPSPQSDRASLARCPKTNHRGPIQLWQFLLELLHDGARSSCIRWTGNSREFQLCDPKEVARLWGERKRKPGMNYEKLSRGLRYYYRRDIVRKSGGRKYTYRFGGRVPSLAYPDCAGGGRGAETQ
Method in brief: as §1

ETV1 = ETV1 (Homo sapiens, UniProt P50549 1-477); conditions: protein: recombinant; tags: N-terminal GST; dsDNA, one strand shown
Chain of ETV1 (P50549 whole entry): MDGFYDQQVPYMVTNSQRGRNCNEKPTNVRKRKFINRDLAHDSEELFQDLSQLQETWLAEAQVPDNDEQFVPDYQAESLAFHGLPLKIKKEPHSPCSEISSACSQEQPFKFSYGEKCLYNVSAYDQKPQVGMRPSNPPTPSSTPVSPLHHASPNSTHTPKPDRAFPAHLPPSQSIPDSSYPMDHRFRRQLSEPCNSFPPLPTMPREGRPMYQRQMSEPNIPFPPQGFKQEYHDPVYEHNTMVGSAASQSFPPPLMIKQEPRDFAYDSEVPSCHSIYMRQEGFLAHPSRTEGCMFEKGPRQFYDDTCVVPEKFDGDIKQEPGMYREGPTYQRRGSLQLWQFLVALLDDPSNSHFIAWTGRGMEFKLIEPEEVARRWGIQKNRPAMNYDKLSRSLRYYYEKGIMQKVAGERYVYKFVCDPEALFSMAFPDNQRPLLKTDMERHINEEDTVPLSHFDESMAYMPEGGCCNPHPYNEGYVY
Method in brief: as §1

ETV3L = biological target: T10, ETV3L (Homo sapiens, UniProt Q6ZN32 1-361); conditions: protein: recombinant; tags: N-terminal GST; dsDNA, one strand shown
T10 sequence: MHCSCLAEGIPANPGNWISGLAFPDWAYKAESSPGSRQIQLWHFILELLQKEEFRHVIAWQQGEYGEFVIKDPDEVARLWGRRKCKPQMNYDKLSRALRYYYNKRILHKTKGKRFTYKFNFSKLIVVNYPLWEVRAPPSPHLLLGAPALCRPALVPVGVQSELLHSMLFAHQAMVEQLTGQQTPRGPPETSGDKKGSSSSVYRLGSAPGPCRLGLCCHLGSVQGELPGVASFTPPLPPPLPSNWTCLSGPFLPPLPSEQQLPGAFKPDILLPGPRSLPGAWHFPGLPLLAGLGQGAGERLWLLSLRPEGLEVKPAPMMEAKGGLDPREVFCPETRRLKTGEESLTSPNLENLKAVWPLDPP
Method in brief: as §1

SPDEF = biological target: T11, SPDEF (Homo sapiens, UniProt O95238 1-335); conditions: protein: recombinant; tags: N-terminal GST; dsDNA, one strand shown
T11 sequence: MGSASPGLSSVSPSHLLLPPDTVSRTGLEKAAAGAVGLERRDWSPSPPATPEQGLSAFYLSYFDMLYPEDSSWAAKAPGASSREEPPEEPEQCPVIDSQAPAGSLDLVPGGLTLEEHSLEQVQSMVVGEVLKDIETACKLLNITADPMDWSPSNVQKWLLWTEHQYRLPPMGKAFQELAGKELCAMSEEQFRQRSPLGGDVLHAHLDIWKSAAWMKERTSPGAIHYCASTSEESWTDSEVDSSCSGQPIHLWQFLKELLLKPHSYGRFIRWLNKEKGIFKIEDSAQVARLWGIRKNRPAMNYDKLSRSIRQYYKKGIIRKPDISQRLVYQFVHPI
Method in brief: as §1

Row | Sequence | binding signal (FEV) | binding signal (ETV5) | binding signal (HSF1) | binding signal (SPIC) | binding signal (ELF4) | binding signal (ELF3) | binding signal (CRX) | binding signal (ERF) | binding signal (ETS2) | binding signal (ETV7) | binding signal (ELF5) | binding signal (ETV3) | binding signal (ETV6) | binding signal (ETV2) | binding signal (ETV1) | binding signal (ETV3L) | binding signal (SPDEF)
1 | AGACTT | 1.05 fold enrichment (6-mer frequency, TF over GST control) | 1.05 fold enrichment (6-mer frequency, TF over GST control) | 1.15 fold enrichment (6-mer frequency, TF over GST control) | 1.08 fold enrichment (6-mer frequency, TF over GST control) | 1.02 fold enrichment (6-mer frequency, TF over GST control) | 1.13 fold enrichment (6-mer frequency, TF over GST control) | 1.24 fold enrichment (6-mer frequency, TF over GST control) | 1.02 fold enrichment (6-mer frequency, TF over GST control) | 1 fold enrichment (6-mer frequency, TF over GST control) | 1.02 fold enrichment (6-mer frequency, TF over GST control) | 1.2 fold enrichment (6-mer frequency, TF over GST control) | 1.09 fold enrichment (6-mer frequency, TF over GST control) | 1.04 fold enrichment (6-mer frequency, TF over GST control) | – | – | – | –
2 | CTAGGC | 1.16 fold enrichment (6-mer frequency, TF over GST control) | 1.06 fold enrichment (6-mer frequency, TF over GST control) | 1.22 fold enrichment (6-mer frequency, TF over GST control) | 1.15 fold enrichment (6-mer frequency, TF over GST control) | 1.16 fold enrichment (6-mer frequency, TF over GST control) | – | 1.17 fold enrichment (6-mer frequency, TF over GST control) | – | 1.01 fold enrichment (6-mer frequency, TF over GST control) | 1.2 fold enrichment (6-mer frequency, TF over GST control) | 1.04 fold enrichment (6-mer frequency, TF over GST control) | 1.09 fold enrichment (6-mer frequency, TF over GST control) | 1.06 fold enrichment (6-mer frequency, TF over GST control) | 1.21 fold enrichment (6-mer frequency, TF over GST control) | 1.04 fold enrichment (6-mer frequency, TF over GST control) | 1.07 fold enrichment (6-mer frequency, TF over GST control) | 1 fold enrichment (6-mer frequency, TF over GST control)
